Experimental data taken from PubChem BioAssay AID1159580 (chemical genetic matrix, 2015).
Screen size: about 5,500 compounds; about 2,000 (36%) were called active. Another 18% or so got no clear call; they are omitted. Rule as the data show it: active = normalized growth mostly below about 0.91 (no sharp cut-off); inconclusive = no clear call, values can overlap the other calls; inactive = mostly above about 0.92. The list shows a part of the results.

Test: chemical genetic growth profiling, strain panel (AID 1159580);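 also: tested at 20 µM; growth read once vehicle control cultures reached saturation at 30 °C; 1 = growth at the plate median or of vehicle wells; lower values mean less growth of the strain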
Settings: growth OD

Measured: normalized growth

Cc1c(N(C)C)c(=O)n(-c2ccccc2)n1C
inactive: S. cerevisiae deletion strains, locus YKL009W, strain mrt4, active compounds read low 0.984 | S. cerevisiae deletion strains, locus YKL068W, active compounds read low 0.991 | S. cerevisiae deletion strains, locus YKL085W, strain MDH1 (second series), active compounds read low 0.985 | S. cerevisiae deletion strains, locus YKL085W, strain MDH1, active compounds read low 0.985 | S. cerevisiae deletion strains, locus YKL160W, strain elf1, active compounds read low 0.988 | S. cerevisiae deletion strains, locus YKL190W, strain CNB1, active compounds read low 0.988 | S. cerevisiae deletion strains, locus YKR001C, strain vps1, active compounds read low 1 | S. cerevisiae deletion strains, locus YKR026C, strain gcn3, active compounds read low 0.992 | S. cerevisiae deletion strains, locus YKR091W, strain srl3, active compounds read low 0.976 | S. cerevisiae deletion strains, locus YLL001W, strain dnm1, active compounds read low 0.972 | S. cerevisiae deletion strains, locus YLL026W, active compounds read low 0.973 | S. cerevisiae deletion strains, locus YLL041C, strain sdh2, active compounds read low 0.992 | S. cerevisiae deletion strains, locus YLR027C, strain aat2, active compounds read low 0.97 | S. cerevisiae deletion strains, locus YLR039C, strain RIC1, active compounds read low 0.983 | S. cerevisiae deletion strains, locus YLR058C, strain SHM2, active compounds read low 0.997 | S. cerevisiae deletion strains, locus YLR102C, strain apc9, active compounds read low 0.992 | S. cerevisiae deletion strains, locus YLR113W, strain HOG1, active compounds read low 1.03 | S. cerevisiae deletion strains, locus YLR221C, strain rsa3, active compounds read low 1.06 | S. cerevisiae deletion strains, locus YLR258W, strain gsy2, active compounds read low 0.985 | S. cerevisiae deletion strains, locus YLR262C, strain YPT6 (second series), active compounds read low 0.971 | S. cerevisiae deletion strains, locus YLR262C, strain YPT6, active compounds read low 0.972 | S. cerevisiae deletion strains, locus YLR268W, strain sec22, active compounds read low 0.963 | S. cerevisiae deletion strains, locus YLR320W, strain mms22, active compounds read low 0.994 | S. cerevisiae deletion strains, locus YLR330W, strain CHS5, active compounds read low 0.989 | S. cerevisiae deletion strains, locus YLR342W, strain FKS1 (second series), active compounds read low 1.05 | S. cerevisiae deletion strains, locus YLR342W, strain FKS1, active compounds read low 0.961 | S. cerevisiae deletion strains, locus YLR357W, strain rsc2, active compounds read low 0.935 | S. cerevisiae deletion strains, locus YLR370C, strain arc18, active compounds read low 0.984 | S. cerevisiae deletion strains, locus YLR371W, strain rom2, active compounds read low 0.991 | S. cerevisiae deletion strains, locus YLR384C, strain iki3, active compounds read low 0.991 | S. cerevisiae deletion strains, locus YLR418C, strain cdc73, active compounds read low 1.03 | S. cerevisiae deletion strains, locus YML016C, strain PPZ1, active compounds read low 1 | S. cerevisiae deletion strains, locus YML032C, strain rad52, active compounds read low 0.967 | S. cerevisiae deletion strains, locus YML120C, strain ndi1, active compounds read low 0.993 | S. cerevisiae deletion strains, locus YML124C, strain tub3, active compounds read low 0.997 | S. cerevisiae deletion strains, locus YMR058W, strain fet3, active compounds read low 1.01 | S. cerevisiae deletion strains, locus YMR078C, strain ctf18, active compounds read low 0.985 | S. cerevisiae deletion strains, locus YMR125W, strain sto1, active compounds read low 0.989 | S. cerevisiae deletion strains, locus YMR129W, active compounds read low 0.991 | S. cerevisiae deletion strains, locus YMR205C, strain PFK2, active compounds read low 0.991 | S. cerevisiae deletion strains, locus YMR223W, strain ubp8, active compounds read low 1.02 | S. cerevisiae deletion strains, locus YMR231W, strain pep5, active compounds read low 0.978 | S. cerevisiae deletion strains, locus YMR263W, strain SAP30, active compounds read low 0.989 | S. cerevisiae deletion strains, locus YMR307W, strain GAS1, active compounds read low 1.08 | S. cerevisiae deletion strains, locus YNL067W, strain RPL9B, active compounds read low 0.978 | S. cerevisiae deletion strains, locus YNL071W, strain lat1, active compounds read low 1 | S. cerevisiae deletion strains, locus YNL128W, strain TEP1, active compounds read low 0.983 | S. cerevisiae deletion strains, locus YNL153C, strain GIM3, active compounds read low 0.985 | S. cerevisiae deletion strains, locus YNL183C, strain NPR1, active compounds read low 0.988 | S. cerevisiae deletion strains, locus YNL209W, strain ssb2, active compounds read low 1.01 | S. cerevisiae deletion strains, locus YNL233W, strain BNI4, active compounds read low 0.986 | S. cerevisiae deletion strains, locus YNL248C, strain rpa49, active compounds read low 1 | S. cerevisiae deletion strains, locus YNL250W, strain rad50, active compounds read low 0.972 | S. cerevisiae deletion strains, locus YNL271C, strain bni1, active compounds read low 0.966 | S. cerevisiae deletion strains, locus YNL298W, strain CLA4, active compounds read low 1 | S. cerevisiae deletion strains, locus YNL307C, strain MCK1, active compounds read low 0.996 | S. cerevisiae deletion strains, locus YNL322C, strain KRE1 (second series), active compounds read low 0.975 | S. cerevisiae deletion strains, locus YNL322C, strain KRE1, active compounds read low 0.991 | S. cerevisiae deletion strains, locus YNR049C, strain mso1, active compounds read low 0.996 | S. cerevisiae deletion strains, locus YNR052C, strain pop2, active compounds read low 0.993 | S. cerevisiae deletion strains, locus YOL006C, strain TOP1, active compounds read low 0.978 | S. cerevisiae deletion strains, locus YOL012C, strain htz1 2 | S. cerevisiae deletion strains, locus YOL147C, strain pex11, active compounds read low 0.985 | S. cerevisiae deletion strains, locus YOR001W, strain rrp6, active compounds read low 0.971 | S. cerevisiae deletion strains, locus YOR061W, strain CKA2, active compounds read low 0.995 | S. cerevisiae deletion strains, locus YOR069W, strain VPS5, active compounds read low 1 | S. cerevisiae deletion strains, locus YOR070C, strain gyp1, active compounds read low 0.999 | S. cerevisiae deletion strains, locus YOR080W, strain dia2, active compounds read low 0.98 | S. cerevisiae deletion strains, locus YOR083W, strain WHI5, active compounds read low 0.956 | S. cerevisiae deletion strains, locus YOR106W, strain vam3, active compounds read low 0.988 | S. cerevisiae deletion strains, locus YOR136W, strain idh2, active compounds read low 1 | S. cerevisiae deletion strains, locus YOR144C, strain elg1, active compounds read low 0.992 | S. cerevisiae deletion strains, locus YOR184W, strain ser1, active compounds read low 1.01 | S. cerevisiae deletion strains, locus YOR231W, strain MKK1, active compounds read low 0.992 | S. cerevisiae deletion strains, locus YOR265W, strain rbl2, active compounds read low 0.998 | S. cerevisiae deletion strains, locus YOR270C, strain vph1, active compounds read low 1.04 | S. cerevisiae deletion strains, locus YOR290C, strain snf2, active compounds read low 0.996 | S. cerevisiae deletion strains, locus YOR316C, strain cot1, active compounds read low 0.998 | S. cerevisiae deletion strains, locus YPL051W, strain arl3, active compounds read low 0.992 | S. cerevisiae deletion strains, locus YPL055C, strain LGE1, active compounds read low 1 | S. cerevisiae deletion strains, locus YPL078C, strain atp4, active compounds read low 0.98 | S. cerevisiae deletion strains, locus YPL106C, strain sse1, active compounds read low 0.974 | S. cerevisiae deletion strains, locus YPL240C, strain hsp82, active compounds read low 0.99 | S. cerevisiae deletion strains, locus YPL241C, strain CIN2, active compounds read low 0.996 | S. cerevisiae deletion strains, locus YPL256C, strain CLN2, active compounds read low 1.02 | S. cerevisiae deletion strains, locus YPR119W, strain clb2, active compounds read low 0.994 | S. cerevisiae deletion strains, locus YPR141C, strain kar3, active compounds read low 0.966 | S. cerevisiae deletion strains, locus YPR163C, strain tif3, active compounds read low 0.976 | S. cerevisiae deletion strains, locus YPR167C, strain met16, active compounds read low 0.989 | S. cerevisiae deletion strains, strain wtn01, active compounds read low 0.997 | S. cerevisiae strains, strain wild type, active compounds read low 0.995
